Hit rate of the full screen: of about 360,000 compounds, about 2,100 (0.58%) were called active. The list comes from a sample in which actives are over-represented; it also holds similar structures and randomly drawn compounds. Values without a mark were called inactive.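 The calls were made as follows: active = inhibition above a per-plate cutoff, the mean of that plate's test compounds plus 3 SD (cut at about 27% in these data); inactive = the rest.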
Biological target: Muscarinic acetylcholine receptor M5 (Homo sapiens) (UniProt P08912)
Sequence (P08912 whole entry, looked up): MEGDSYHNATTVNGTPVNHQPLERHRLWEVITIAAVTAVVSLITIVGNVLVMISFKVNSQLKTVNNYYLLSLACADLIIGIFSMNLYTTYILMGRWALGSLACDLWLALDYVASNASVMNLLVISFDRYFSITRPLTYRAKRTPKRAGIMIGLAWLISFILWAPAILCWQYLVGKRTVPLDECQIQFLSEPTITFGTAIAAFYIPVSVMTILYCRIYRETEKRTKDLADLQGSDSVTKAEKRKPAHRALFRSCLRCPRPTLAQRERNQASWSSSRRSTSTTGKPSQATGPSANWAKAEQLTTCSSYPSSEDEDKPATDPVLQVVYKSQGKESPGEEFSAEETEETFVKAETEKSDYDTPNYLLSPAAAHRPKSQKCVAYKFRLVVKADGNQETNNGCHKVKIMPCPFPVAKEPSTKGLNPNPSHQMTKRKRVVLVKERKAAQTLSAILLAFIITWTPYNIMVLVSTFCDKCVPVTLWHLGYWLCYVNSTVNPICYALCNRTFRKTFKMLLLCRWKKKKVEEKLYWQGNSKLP
Test: CHRM5 blockers of acetylcholine calcium response – CHO cells, Fluo-8 calcium fluorescence, primary screen (AID 624040);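 also: 0% = acetylcholine EC80 with DMSO and 100% = DMSO without agonist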
Settings: CHO-hM5 cells, ACh EC80, at 3 µM, stronger effect = higher value

| SMILES | inhibition |
| --- | --- |
| O=C(Cc1ccccc1)N1CCN(C2CCCCCC2)CC1 | 0.09% |
| COc1ccc(C2C=C(C)Oc3c2c(=O)oc2ccccc32)cc1OC (stereo not given) | 2.6% |
| CNC(=S)N/N=C1\C2CN3CCN(C2)CC1(c1ccccc1)C3 | 3.28% |
| CCOC(=O)C1(c2ccccc2)CCN(CC(O)c2ccc(NC(C)=O)cc2)CC1 (stereo not given) | 11.2% |
| CCn1cc(CN2CCCC(C(=O)c3cccc(C(F)(F)F)c3)C2)cn1 (stereo not given) | 12.4% |
| O=c1c2ccccc2nc(/C=C/c2ccco2)n1-c1ccccc1O | 3.76% |
| CC[N+]1(C)CCCC(OC(=O)C(O)(c2ccccc2)c2ccccc2)C1 (stereo not given) | 98.3% (active) |
| CC1C2Cn3c(nc4ccccc43)C1N(C)O2 (stereo not given) | 0.97% |
| Cc1ncoc1C(=O)NCC1=C(c2cccc3ccccc23)C[C@@H]2CC[C@H]1N2Cc1ccco1 | -3.17% |
| Cc1ccc(-c2nn(CCC#N)cc2C(=O)O)cc1C | 1.31% |
| Oc1cc2c(cc1CN1CCN(c3ccccc3)CC1)OCO2 | 15.7% |
| CC1CCCCN1Cc1cccnc1 (stereo not given) | 12.5% |
| COC1=CC=C2[C@H]3Cc4ccc(OC)c5c4[C@@]2(CCN3C)C1O5 (stereo not given in full) | -5.74% |
| Nc1ccc(C(=O)N/N=C2/CN3CCC2CC3)cc1 | 6.34% |
| CCCC(C)n1[nH]c(=O)c2c1NC(=O)CSC2c1ccc(OC)c(OC)c1 (stereo not given) | 7.43% |
| COC(=O)C[C@H]1CC[C@H]2NC[C@@H](O)COC[C@@H]2O1 | 7.66% |
| COc1ccc2c(c1O)-c1cccc3c1[C@@H](C2)N(C)CC3 | -4.83% |
| CC1CCCN1CCC(C(N)=O)(c1ccccc1)c1ccccc1 (stereo not given) | 99.5% (active) |
| CCCC[N+]1(C)C2CC(OC(=O)C(CO)c3ccccc3)CC1C1OC12 (stereo not given) | 73.3% (active) |
| CCCCCCCCCCCCn1ccc(=N)cc1 | 33.9% (active) |

From PubChem BioAssay AID624040 (The Scripps Research Institute Molecular Screening Center, 2012)
